The whole screen tested about 330,000 compounds, of which about 1,900 (0.58%) were called active. Roughly 4% stayed inconclusive and do not appear here. Rule as the data show it: inconclusive = inhibition above about 70% without an active follow-up result; inactive = below that. Only a sample is shown. Potency and affinity values are given separately.
test: M. tuberculosis growth inhibition, HTS (AID 449762);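 also: bacterial growth assessed after seven days of incubation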; conditions: M. tuberculosis H37Rv growth inhibition, 7H9 media; at 25 µM; active compounds read high

Structure (SMILES)	inhibition
N#CC(C(=O)Nc1ccc(Cl)cc1)=C1Nc2ccccc2N1	1.22% (inactive)
N#CC(C(=O)Nc1cccc(Cl)c1)=C1Nc2ccccc2N1	2.4% (inactive)
O=C(CCCN1C(=O)S/C(=C\C=C\c2ccccc2)C1=O)Nc1ccc(C(=O)O)cc1	-3.27% (inactive)
O=C(COc1ccc(C(=S)N2CCOCC2)cc1Cl)Nc1ccccc1Cl	6.58% (inactive)
O=C(NNC(=O)C1CCN(S(=O)(=O)c2ccccc2C(F)(F)F)CC1)c1ccccc1O	6.28% (inactive)
COc1cccc(N2CCN(C(=O)CCNS(=O)(=O)c3ccc4c(c3)c(=O)n(C)c(=O)n4C)CC2)c1	-0.56% (inactive)
CCC(CC)c1nnc(NC(=O)c2cc([N+](=O)[O-])ccc2N2CCCCC2)s1	9.65% (inactive)
Cc1ccc(Nc2nc(N)nc(CN3CCN(C)CC3)n2)cc1	-7.52% (inactive)
COc1ccc(Nc2nc(N)nc(CN3CCc4ccccc4C3)n2)cc1	7.44% (inactive)
CCC(C)c1ccc(OCC(=O)O)cc1 (configuration not stated)	-1.06% (inactive)
COC(=O)c1ccc(COC(=O)c2ccc(CO)cc2)o1	9.22% (inactive)
CCOc1cc(C(N)=O)cc(Br)c1OC	-2.81% (inactive)
CC(C)COC(=O)NCCCOC(=O)Nc1ccccc1	2.06% (inactive)
Cc1ccc(C)c(NC(=O)CCc2c(C)nn(-c3ccc(N4CCCCC4)nn3)c2C)c1	-0.31% (inactive)
COc1ccccc1CNC(=O)CSc1nc(C)cs1	-6.19% (inactive)
CN(CCOc1ccc(Cl)cc1)C(=O)CN1C(=O)NC2(CCCC2)C1=O	-10.9% (inactive)
Fc1ccc(OCCOCCN2CCNCC2)cc1	-3.98% (inactive)
COc1ccc(C[C@H]2CN3C(=NC[C@H]3C)N2CCNC(=O)CCC2CCCCC2)cc1	2.73% (inactive)
COc1ccc(C[C@H]2CN3C(=NC[C@@H]3C)N2CCNC(=O)CCC2CCCCC2)cc1	-0.84% (inactive)
O=C1C(Cc2ccccc2)Nc2ncnc(N3CCN(c4ccccc4)CC3)c2N1Cc1ccc(Br)cc1 (configuration not stated)	0.68% (inactive)
COc1ccc(C2CC(=O)C3=C(C2)Nc2ccccc2N(C(C)=O)C3c2ccco2)cc1 (configuration not stated)	-14% (inactive)
CC(CN1CCOCC1)C(=O)c1ccccc1 (configuration not stated)	3.78% (inactive)
O=C(c1ccc(F)cc1)C(CN1CCOCC1)c1ccccc1 (configuration not stated)	3.13% (inactive)

Structure (SMILES)	inhibition
COc1ccc(C(NC(=O)c2cccc(F)c2)c2ccccc2)cc1 (configuration not stated)	-16.4% (inactive)
C=CCn1cnc2c(nnn2-c2cc(C)cc(C)c2)c1=O	7.46% (inactive)
Cc1ccc(C(=O)NN(CCC(=O)NC(C)(C)C)C2=NS(=O)(=O)c3ccccc32)cc1	3.72% (inactive)
CC1(C)CC(NC(=O)c2cccc(S(=O)(=O)N(Cc3ccccc3)c3ccccc3)c2)CC(C)(C)N1	-5.74% (inactive)
O=C(O)c1ccc(Cl)c(S(=O)(=O)N(Cc2ccccc2)c2ccccc2)c1	-3.72% (inactive)
Cc1nn(CCCC(=O)N2CCN(c3ccc(F)cc3)CC2)c(C)c1[N+](=O)[O-]	2.18% (inactive)
Cc1cc[n+](CC[n+]2ccc(C)cc2)cc1	-0.82% (inactive)
CCC(C)(C)c1ccc(OCC(=O)N(C)C)c(C(C)(C)CC)c1	-12.9% (inactive)
CCc1ccc(C(=O)Nc2ccc3nc(C)ccc3c2)cc1	0.01% (inactive)
CCc1nc2ccccc2c(C(=O)Nc2cccc(C)c2)c1C	7.7% (inactive)
CCc1nc2ccccc2c(C(=O)Nc2ccc(C)cc2)c1C	4.44% (inactive)
CCOC(=O)C1CCCN(CC(O)COc2cccc(C)c2)C1 (configuration not stated)	-3.72% (inactive)
COc1ccccc1C(=O)N/C(=C\c1ccccc1)C(=O)NC(Cc1ccccc1)C(=O)O (configuration not stated)	-6.9% (inactive)
Cc1ccc(NC(=O)CSCC(=O)N=c2sccn2C)cc1	-9.96% (inactive)
CCc1nc2c(c(=O)c3ccccc3n2C)c(=O)n1C1CCCCCC1	6.04% (inactive)
Cc1nc2c(c(=O)c3ccccc3n2C)c(=O)n1C1CCCCCC1	-2.45% (inactive)
COc1ccc(OC)c(S(=O)(=O)N2CCCCC2C(=O)O)c1 (configuration not stated)	-12.8% (inactive)
COc1ccccc1OCCCCN1CCN(c2ccccc2OC)CC1	-3.03% (inactive)
COc1ccccc1N1CCN(CCCCOc2c(OC)cccc2OC)CC1	4.13% (inactive)
CN(C)c1cccc2c1c(NC(=O)c1ccc(F)cc1)nn2C	-5.17% (inactive)
Cc1nc2c(c(=O)[nH]1)C(c1ccc([N+](=O)[O-])cc1)c1c(c3ccccc3oc1=O)O2 (configuration not stated)	4.87% (inactive)
O=S(=O)(NC1CC(NS(=O)(=O)OCC(Cl)(Cl)Cl)C2CCCCC12)OCC(Cl)(Cl)Cl (configuration not stated)	4.68% (inactive)
CCC1Oc2ccc(C)cc2N(CC(=O)N2CCCC2)C1=O (configuration not stated)	9.77% (inactive)

Structure (SMILES)	inhibition
CC1(C)Oc2ccc3ccc(=O)oc3c2/C(=C/O)C1=O	2.64% (inactive)
COC1=Cc2c(ccc3ccc(=O)oc23)OC1(C)C	1.79% (inactive)
O=C(OCc1nnc(-c2ccc(Cl)cc2)o1)C12CC3CC(CC(O)(C3)C1)C2	7.22% (inactive)
CCOC(=O)c1cc(C(=O)NC(C)c2ccccc2)c(C)[nH]c1=O (configuration not stated)	-4.64% (inactive)
CCOC(=O)c1c(NCc2ccccc2)n[nH]c1C	-5.08% (inactive)
CCOC(=O)c1nnc(-c2ccccc2)nc1Sc1c(Cl)cccc1Cl	4.17% (inactive)
CCOC(=O)c1nnc(-c2ccc(C)cc2)nc1Sc1ccccc1Cl	13.5% (inactive)
CCOC(=O)c1nnc(-c2ccccc2)nc1NC	-30.8% (inactive)
O=C(CCN1C(=O)/C(=C\c2ccccc2Cl)SC1=S)Nc1cccnc1	2.83% (inactive)
COC(=O)C1C2c3ccccc3OC1(C)N=c1s/c(=C/c3cn(C)nc3C)c(=O)n12 (configuration not stated)	-3.81% (inactive)
CC(=O)C1C2c3ccccc3OC1(C)N=c1s/c(=C/c3cn(C)nc3C)c(=O)n12 (configuration not stated)	1.62% (inactive)
COc1ccc(-c2cc3ccccc3oc2=O)cc1NC(=O)c1cccnc1	4.8% (inactive)
COc1ccc(-c2cc3ccccc3oc2=O)cc1NC(=O)c1ccc(Br)o1	-2.95% (inactive)
Cn1c(-c2nonc2N)nc2ccccc21	0.49% (inactive)
CC(C(c1cccs1)c1c(N)n(C)c(=O)n(C)c1=O)[N+](=O)[O-] (configuration not stated)	-8.45% (inactive)
COc1ccccc1C(c1c(N)n(C)c(=O)n(C)c1=O)C(C)[N+](=O)[O-] (configuration not stated)	43.9% (inactive)
O=C(CSCc1cc(=O)n2nc(C3CC3)sc2n1)Nc1ccc(F)cc1	-2.05% (inactive)
CC(C)(C)OC(=O)N1CCC(NC(=O)c2[nH]cnc2C(=O)N[C@@H](Cc2ccccc2)C(=O)OCc2ccccc2)CC1	-4.13% (inactive)
C[C@H](NC(=O)c1nc[nH]c1C(=O)NC1CCN(C(=O)OC(C)(C)C)CC1)C(=O)OCc1ccccc1	-4.49% (inactive)
Cc1ccc(NC2CCCN(C(=O)c3cccc4nccnc34)C2)cc1C (configuration not stated)	-9.4% (inactive)
NS(=O)(=O)c1ccc(-c2ccc(C=NC3CCS(=O)(=O)C3)o2)cc1 (configuration not stated)	-12% (inactive)
NS(=O)(=O)c1ccc(-c2ccc(/C=C3\SC(=S)N(C4CCS(=O)(=O)C4)C3=O)o2)cc1 (configuration not stated)	0.18% (inactive)
O=C(CCc1nc2ccccc2c(=O)[nH]1)N1CCN(S(=O)(=O)c2cccc(F)c2)CC1	-17.1% (inactive)

Structure (SMILES)	inhibition
NC(=O)NC(CC(=O)NCCCc1ccccc1)c1ccc(Cl)cc1 (configuration not stated)	5.17% (inactive)
CS(=O)(=O)c1ccc(C(=O)Nc2cc(S(C)(=O)=O)ccc2Cl)cc1	2.11% (inactive)
COc1ccccc1C1C=C(c2ccc(C)cc2)Nc2nnnn21 (configuration not stated)	-0.45% (inactive)
COc1ccc(OC)c(C2C=C(c3ccc(C)c(C)c3)Nc3nnnn32)c1 (configuration not stated)	4.57% (inactive)
COC(=O)C(C)(C)ONC(=O)Nc1ccc(C)cc1	0.62% (inactive)
COc1ccc(Cl)cc1N(CC(=O)NC(C)(C)C)S(=O)(=O)c1ccc(C)c([N+](=O)[O-])c1	-3.67% (inactive)
CCC(CC)C(=O)Nc1nnc(SCC(=O)N2CCN(c3ccccc3OC)CC2)s1	4.18% (inactive)
Cc1ccc(C(=O)CC(=O)c2ccccc2)cc1	61.8% (inactive)
Cc1ccc(C(=O)Nc2ccccc2Sc2ccccc2)cc1	9.64% (inactive)
COc1ccc(C)cc1NC(=O)c1ccc(NC(=O)CC2SC(N3CCCC3)=NC2=O)cc1 (configuration not stated)	1.94% (inactive)
CCN(CC)CC1C(=O)N(c2ccc(OC)cc2)C1c1ccccc1 (configuration not stated)	-4.16% (inactive)
COCCn1c(=O)[nH]c2cc(C(=O)N3CCN(c4ccccc4)CC3)ccc2c1=O	5.58% (inactive)
COc1ccccc1CNC(=O)/C=C/c1ccc(Br)o1	3.6% (inactive)
CN(C)c1ccc(/C=C/c2ccc3ccccc3[n+]2C)cc1	66.1% (inactive)
Cc1cc(/C=N/O)c(C)n1-c1ccccc1	-2.51% (inactive)
CC(C)[C@H](NC(=O)c1cc2cc(Cl)ccc2n1C)C(=O)N[C@@H](C(=O)O)c1ccccc1	-9.63% (inactive)
CCc1ccc(/C=C2/Sc3ccccc3N(CC(=O)NCCCN3CCOCC3)C2=O)cc1	38.4% (inactive)
CC(C)(C)c1ccc(-c2nc(N)nc(N)n2)cc1	-3.01% (inactive)
CC(C)(C)c1cc(-c2nc(N)nc(N)n2)cc(C(C)(C)C)c1	9.97% (inactive)
NC(=O)c1cccc2c3c([nH]c12)CCCC3	-3.75% (inactive)
CCOC(=O)C1CCCc2c1[nH]c1c(C(=O)O)cccc21 (configuration not stated)	9.6% (inactive)
CCOc1ccc(CCNC(=O)C2=C(C)C(=O)OC23CCCCC3)cc1OCC	-0.34% (inactive)
C[C@H](CO)N1C[C@H](C)[C@@H](CN(C)C(=O)Nc2ccccc2)Oc2ccc(NC(=O)Cc3ccccc3)cc2C1=O	0.43% (inactive)

From PubChem BioAssay AID449762 (Southern Research Specialized Biocontainment Screening …, 2010)
